The term AC50 denotes the concentration at which the activity in the assay is half-maximal.

Consider 33 molecules from PubChem BioAssay (EPA / NIEHS).

Molecules are shown by their SMILES. Results filed as inconclusive are left out. The source made the active and inactive calls. Rule for the calls: active = hit-call score of the fitted dose curve at least 0.9, where 1 is the maximum; inconclusive = response in the unintended direction; inactive = score below 0.9.

The target in experiment [1] is human Neurokinin, NK2 Receptor, TACR2 (gene 6865) (UniProt P21452). The experiment in a line: NVS_GPCR_hNK2: NovaScreen (NVS) G Protein-Coupled Receptor Assay for human Neurokinin, NK2 Receptor (AID 2283278).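 Note: actives reduce bound radioligand signal relative to DMSO baseline.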 A digest of the protocol:
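Cell-free radioligand binding using receptor protein extracted from CHO cells; readings taken 4 hours after chemical dosing by filter-based scintillation counting. Primary screen ran single concentration (25 uM) in duplicate; actives followed up in concentration series, loss-of-signal versus DMSO baseline.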

Experiment [2] deals with human Thromboxane A2 Receptor (TXA2), TBXA2R (gene 6915) (UniProt P21731). Description: NVS_GPCR_hTXA2: NovaScreen (NVS) G Protein-Coupled Receptor Assay for human Thromboxane A2 Receptor (TXA2) (AID 2283282).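 Note: actives reduce bound radioligand signal relative to DMSO baseline.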 The procedure, abridged: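 Human platelet membranes tested for radioligand displacement by filtration and scintillation counting 1 h post-dose. Screened in duplicate at 25 uM; activity fitted as signal loss relative to DMSO.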
human Thromboxane A2 Receptor (TXA2), TBXA2R (gene 6915), sequence (P21731 whole entry, looked up): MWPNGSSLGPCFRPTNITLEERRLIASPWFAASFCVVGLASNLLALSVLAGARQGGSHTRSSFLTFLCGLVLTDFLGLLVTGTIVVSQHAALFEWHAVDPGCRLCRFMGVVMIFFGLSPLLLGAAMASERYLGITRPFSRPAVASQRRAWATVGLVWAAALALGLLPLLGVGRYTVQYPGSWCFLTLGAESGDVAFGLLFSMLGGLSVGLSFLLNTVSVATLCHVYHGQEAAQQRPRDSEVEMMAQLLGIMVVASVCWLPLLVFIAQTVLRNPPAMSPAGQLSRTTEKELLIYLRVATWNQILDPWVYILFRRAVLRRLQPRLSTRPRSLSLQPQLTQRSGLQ

The target of experiment [3] is human Vasopressin 1A Receptor (V1A), AVPR1A (gene 552) (UniProt P37288). Description: NVS_GPCR_hV1A: NovaScreen (NVS) G Protein-Coupled Receptor Assay for human Vasopressin 1A Receptor (V1A) (AID 2283284). A digest of the protocol:
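Cell-free radioligand displacement on human platelet preparations, 1.5 h incubation, filter-based scintillation counting. Chemicals first tested in duplicate at 25 uM; actives then run in concentration-response up to 50 uM, loss of signal fitted against DMSO.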

The target of experiment [4] is human Opioid Receptor Delta 1 (Opiate D1), OPRD1 (gene 4985) (UniProt P41143). Description: NVS_GPCR_hOpiate_D1: NovaScreen (NVS) G Protein-Coupled Receptor Assay for human Opioid Receptor Delta 1 (Opiate D1) (AID 2283280). The procedure, abridged:
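Radioligand displacement on membranes from CHO cells expressing the receptor, read by filter scintillation counting 1 h after dosing. Duplicate single-point screen at 25 uM, then concentration series for actives; loss of signal versus DMSO.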

For experiment [5], the target named is rat Serotonin, 5-Hydroxytryptamine Receptor 1 (5HT1), Non-Selective Binding, Htr1a (gene 24473) (UniProt P19327). The experiment in a line: NVS_GPCR_r5HT1_NonSelective: NovaScreen (NVS) G Protein-Coupled Receptor Assay for rat Serotonin, 5-Hydroxytryptamine Receptor 1 (5HT1), Non-Selective Binding (AID 2283286). A digest of the protocol:
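Rat cortical membranes, radioligand displacement, 1 h incubation, read by filter scintillation. Primary screen in duplicate at 25 uM. Hits (e.g. ≥30% inhibition) went to concentration-response up to 50 uM, fitted as loss of binding versus DMSO.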

Experiment [6] has as its target mouse Cholecystokinin, CCK1 Receptor (CCKA), Cckar (gene 12425) (UniProt O08786). Description: NVS_GPCR_mCCKAPeripheral: NovaScreen (NVS) G Protein-Coupled Receptor Assay for mouse Cholecystokinin, CCK1 Receptor (CCKA) (AID 2283285). The protocol: NVS_GPCR_mCCKAPeripheral is a biochemical, single-readout assay that uses extracted gene-proteins from Mouse pancreatic membranes in a tissue-based cell-free assay. Measurements were taken 2 hours after chemical dosing in a 96-well plate.NVS_GPCR_mCCKAPeripheral is one of one assay component(s) measured or calculated from the NVS_GPCR_mCCKAPeripheral assay. It is designed to make measurements of radioligand binding, a form of binding reporter, as detected with scintillation counting signals by Filter-based radiodetection technology.Data from the assay component NVS_GPCR_mCCKAPeripheral was analyzed into 1 assay endpoint. This assay endpoint, NVS_GPCR_mCCKAPeripheral, was analyzed in the positive analysis fitting direction relative to DMSO as the negative control and baseline of activity. Using a type of binding reporter, loss-of-signal activity can be used to understand changes in the binding as they relate to the gene Cckar. Furthermore, this assay endpoint can be referred to as a primary readout, because the performed assay has only produced 1 assay endpoint. To generalize the intended target to other relatable targets, this assay endpoint is annotated to the gpcr intended target family, where the subfamily is rhodopsin-like receptor.
Binding assays used specific radioligands (tritiated, iodinated) with non-radioactive competitive displacement ligands in agonist or antagonist protocols (as indicated) and various reference compounds and inhibitors to titrate specific binding to receptors and transporters. Most enzyme assays (CYPs, kinases, phosphatases, proteases, HDACs) used recombinant protein and specific substrates (fluorescence mostly, some colorimetric and radioactive) and inhibitors, followed by a biochemical separation of substrate and product. All assays for the biochemical HTS were initially run in duplicate at a single concentration (10 uM for CYP450 assays and 25 uM for all others). Assay-chemical combinations meeting a pre-defined threshold (e.g., 30% inhibition and other criteria defined below) were then run in singleton concentration-response format with maximum concentration of 20 uM for CYPs and 50 uM for all others. Each assay was run with positive and negative controls, and concurrent controls on every plate. The follow-up (secondary) screen tested active chemical-pairs in concentration series, as well as a few additional assays not tested in the primary screen, some selected negative inactives, and several cases re-run in the concentration series for confirmatory purposes.

The subject of experiment [7] is rabbit Platelet Activating Factor Receptor (PAF), gene 100354046. Description: NVS_GPCR_rabPAF: NovaScreen (NVS) G Protein-Coupled Receptor Assay for rabbit Platelet Activating Factor Receptor (PAF) (AID 2283287). A digest of the protocol:
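Rabbit platelet membrane preparation; radioligand displacement read by filter-based scintillation counting 1 h after dosing, loss of signal versus DMSO. Primary screen in duplicate at 25 uM, actives followed up in concentration series.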

In experiment [8] the target is Neuropeptide Y receptor type 2 (Homo sapiens) (UniProt P49146). Description: NVS_GPCR_hNPY2: NovaScreen (NVS) G Protein-Coupled Receptor Assay for human Neuropeptide Receptor Y2 (NPY2) (AID 2283277). A digest of the protocol: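 Radioligand binding on membranes extracted from SK-N-MC cells, cell-free, read 1 h after dosing by filter-based scintillation counting. Loss of signal vs DMSO. Primary screen in duplicate at 25 uM; actives followed up in concentration-response up to 50 uM.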
Neuropeptide Y receptor type 2 (Homo sapiens), sequence (P49146 whole entry, looked up): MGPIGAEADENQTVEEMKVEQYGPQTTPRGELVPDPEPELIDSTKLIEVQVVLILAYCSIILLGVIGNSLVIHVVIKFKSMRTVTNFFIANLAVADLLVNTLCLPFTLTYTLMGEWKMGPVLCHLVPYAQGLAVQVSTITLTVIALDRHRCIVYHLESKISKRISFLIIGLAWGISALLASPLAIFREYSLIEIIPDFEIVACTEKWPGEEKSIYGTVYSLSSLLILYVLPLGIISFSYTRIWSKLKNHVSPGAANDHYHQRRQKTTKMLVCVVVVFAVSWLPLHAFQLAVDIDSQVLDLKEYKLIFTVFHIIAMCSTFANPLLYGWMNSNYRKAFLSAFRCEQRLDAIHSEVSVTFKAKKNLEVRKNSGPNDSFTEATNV

The target of experiment [9] is human Orphanin, Opioid Related Nociceptin Receptor 1 (ORL1), OPRL1 (gene 4987) (UniProt P41146). The experiment in a line: NVS_GPCR_hORL1: NovaScreen (NVS) G Protein-Coupled Receptor Assay for human Orphanin, Opioid Related Nociceptin Receptor 1 (ORL1) (AID 2283283). A digest of the protocol:
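Filter-based radioligand displacement with receptor extracted from HEK293 cells, read 1 hour after dosing by scintillation counting. Duplicate single-point screen at 25 uM; qualifying chemicals then run in concentration-response to 50 uM, analysed relative to DMSO.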

Experiment [10] has as its target human Neurotensin Receptor (NTS), NTSR1 (gene 4923) (UniProt P30989). The experiment in a line: NVS_GPCR_hNTS: NovaScreen (NVS) G Protein-Coupled Receptor Assay for human Neurotensin Receptor (NTS) (AID 2283279). A digest of the protocol: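 Radioligand displacement on human NTSR1 protein from CHO cells, cell-free, 1 h, filter-based scintillation counting. Primary screen at 25 uM in duplicate; hits rerun in concentration-response up to 50 uM.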

mouse Cholecystokinin, CCK1 Receptor (CCKA), Cckar (gene 12425), sequence (O08786 whole entry, looked up): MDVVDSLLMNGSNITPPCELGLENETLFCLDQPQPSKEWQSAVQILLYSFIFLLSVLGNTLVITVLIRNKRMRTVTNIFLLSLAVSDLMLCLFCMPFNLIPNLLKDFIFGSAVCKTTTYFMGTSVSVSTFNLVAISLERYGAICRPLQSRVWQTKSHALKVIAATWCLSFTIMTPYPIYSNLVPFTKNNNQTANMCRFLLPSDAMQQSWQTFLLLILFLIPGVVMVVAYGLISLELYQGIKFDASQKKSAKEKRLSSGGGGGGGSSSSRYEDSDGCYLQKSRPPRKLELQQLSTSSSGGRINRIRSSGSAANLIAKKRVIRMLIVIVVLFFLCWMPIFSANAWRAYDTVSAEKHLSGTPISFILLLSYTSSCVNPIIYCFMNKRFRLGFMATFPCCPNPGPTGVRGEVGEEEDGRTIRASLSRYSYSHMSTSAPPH
rat Serotonin, 5-Hydroxytryptamine Receptor 1 (5HT1), Non-Selective Binding, Htr1a (gene 24473), sequence (P19327 whole entry, looked up): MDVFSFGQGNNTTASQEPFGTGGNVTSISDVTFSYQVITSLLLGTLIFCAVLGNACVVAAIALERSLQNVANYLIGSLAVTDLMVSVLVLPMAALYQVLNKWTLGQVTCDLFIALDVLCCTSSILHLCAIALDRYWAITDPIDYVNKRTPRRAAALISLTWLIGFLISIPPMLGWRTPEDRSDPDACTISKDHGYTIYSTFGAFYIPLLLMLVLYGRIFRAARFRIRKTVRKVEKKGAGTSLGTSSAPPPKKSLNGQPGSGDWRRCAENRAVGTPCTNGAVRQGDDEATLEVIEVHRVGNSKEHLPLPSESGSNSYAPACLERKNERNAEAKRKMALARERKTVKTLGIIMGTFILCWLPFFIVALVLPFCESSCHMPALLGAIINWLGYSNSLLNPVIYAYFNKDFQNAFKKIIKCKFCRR
human Orphanin, Opioid Related Nociceptin Receptor 1 (ORL1), OPRL1 (gene 4987), sequence (P41146 whole entry, looked up): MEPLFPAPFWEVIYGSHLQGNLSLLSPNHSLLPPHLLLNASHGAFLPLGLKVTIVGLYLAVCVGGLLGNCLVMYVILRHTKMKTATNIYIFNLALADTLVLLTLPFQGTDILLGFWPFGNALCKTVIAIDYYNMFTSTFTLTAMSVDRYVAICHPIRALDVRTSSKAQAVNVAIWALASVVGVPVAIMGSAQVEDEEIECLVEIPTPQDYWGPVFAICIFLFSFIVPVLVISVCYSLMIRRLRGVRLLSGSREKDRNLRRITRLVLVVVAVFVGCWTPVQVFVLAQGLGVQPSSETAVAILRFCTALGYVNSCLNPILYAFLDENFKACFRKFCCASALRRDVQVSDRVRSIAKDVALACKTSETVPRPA
human Opioid Receptor Delta 1 (Opiate D1), OPRD1 (gene 4985), sequence (P41143 whole entry, looked up): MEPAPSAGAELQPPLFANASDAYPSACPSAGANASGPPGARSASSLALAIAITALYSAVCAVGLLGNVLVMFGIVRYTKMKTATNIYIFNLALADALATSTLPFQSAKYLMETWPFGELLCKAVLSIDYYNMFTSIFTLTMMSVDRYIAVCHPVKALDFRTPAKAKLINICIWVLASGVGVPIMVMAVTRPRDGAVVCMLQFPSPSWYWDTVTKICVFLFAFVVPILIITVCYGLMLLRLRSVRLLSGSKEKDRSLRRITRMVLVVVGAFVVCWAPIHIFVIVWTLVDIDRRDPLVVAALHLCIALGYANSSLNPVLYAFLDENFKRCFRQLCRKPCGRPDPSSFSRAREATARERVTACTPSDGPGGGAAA
human Neurokinin, NK2 Receptor, TACR2 (gene 6865), sequence (P21452 whole entry, looked up): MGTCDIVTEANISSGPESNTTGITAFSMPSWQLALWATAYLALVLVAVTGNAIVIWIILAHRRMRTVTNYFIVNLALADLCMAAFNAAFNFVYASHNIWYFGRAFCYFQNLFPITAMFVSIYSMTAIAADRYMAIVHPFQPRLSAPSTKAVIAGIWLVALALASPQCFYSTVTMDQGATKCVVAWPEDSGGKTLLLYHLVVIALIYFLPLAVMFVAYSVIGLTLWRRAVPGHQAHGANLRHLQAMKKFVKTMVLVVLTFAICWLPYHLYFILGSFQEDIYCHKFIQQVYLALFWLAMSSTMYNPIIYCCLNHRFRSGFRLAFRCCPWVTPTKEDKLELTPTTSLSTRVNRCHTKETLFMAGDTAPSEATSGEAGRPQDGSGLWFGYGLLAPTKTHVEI
human Vasopressin 1A Receptor (V1A), AVPR1A (gene 552), sequence (P37288 whole entry, looked up): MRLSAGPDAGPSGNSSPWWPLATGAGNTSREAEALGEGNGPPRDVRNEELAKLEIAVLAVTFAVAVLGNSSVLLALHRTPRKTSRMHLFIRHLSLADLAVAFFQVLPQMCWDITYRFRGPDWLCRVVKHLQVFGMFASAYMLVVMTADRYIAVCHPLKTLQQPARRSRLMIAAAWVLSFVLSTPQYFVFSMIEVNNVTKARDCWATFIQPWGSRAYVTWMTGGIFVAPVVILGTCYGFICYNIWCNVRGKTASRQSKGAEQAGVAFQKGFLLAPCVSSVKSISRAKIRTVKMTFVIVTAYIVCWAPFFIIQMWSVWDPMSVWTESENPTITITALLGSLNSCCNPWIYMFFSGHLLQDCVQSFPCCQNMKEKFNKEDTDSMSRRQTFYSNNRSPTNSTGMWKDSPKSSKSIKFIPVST
human Neurotensin Receptor (NTS), NTSR1 (gene 4923), sequence (P30989 whole entry, looked up): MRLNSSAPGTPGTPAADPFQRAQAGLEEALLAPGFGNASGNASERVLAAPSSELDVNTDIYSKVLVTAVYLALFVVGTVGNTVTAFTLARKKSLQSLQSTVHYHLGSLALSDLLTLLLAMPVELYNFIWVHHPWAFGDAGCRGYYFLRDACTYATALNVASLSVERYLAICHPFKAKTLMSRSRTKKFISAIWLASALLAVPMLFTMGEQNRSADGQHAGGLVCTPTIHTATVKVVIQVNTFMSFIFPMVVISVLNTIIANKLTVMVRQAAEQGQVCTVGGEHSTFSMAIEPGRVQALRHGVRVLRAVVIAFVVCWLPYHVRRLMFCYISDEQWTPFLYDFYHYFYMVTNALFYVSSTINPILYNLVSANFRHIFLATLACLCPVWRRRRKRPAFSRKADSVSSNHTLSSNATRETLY

With `CCOC(=O)c1ccc(C2CCC(NC[C@H](O)COc3ccc(O)c(NS(C)(=O)=O)c3)CC2)cc1` (some centres not stated), in [1], the AC50 is 5.98 µM (active). Consider `Cc1c(-c2cccnc2)c2ccccc2n1CCCCC(=O)O`, for which the AC50 in experiment [2] is 5.82 µM (active).

As for `Cc1ccc(O)cc1`, in [3], the AC50 was 22.1 µM (active). As for `CCC(C)(C)C(=O)O[C@H]1C[C@@H](C)C=C2C=C[C@H](C)[C@H](CC[C@@H]3C[C@@H](O)CC(=O)O3)[C@H]21`, the call in experiment [4] and in experiment [2] was inactive. On to `O=c1[nH]c2ccc(S(=O)CCN3CCC(Cc4ccc(F)cc4)CC3)cc2o1` (configuration not stated), for which the molecule was classed as inactive in [5]. Consider `CCc1cc(SCc2sc(-c3ccc(C(F)(F)F)cc3)nc2CN2CCN(c3ccc(OC)cc3)CC2)ccc1OCC(=O)O`, for which the AC50 in experiment [4] is 7.88 µM (active); in experiment [6], 7.03 µM (active).

As for `COc1ccc2sc(C(=O)Nc3nnn[nH]3)c(OC(C)C)c2c1`, the AC50 in experiment [2] is 0.187 µM (active). `CC1=CC(=O)CC(C)(C)C1`: the concentration at half-maximal activity (AC50) in experiment [3] is 18.5 µM (active). For the molecule `COc1cccc(-c2ccc(/C=C\CN3CCCCCC3)cc2Cl)c1`, the molecule was called inactive in experiment [1]. The AC50 in experiment [4] was 15.5 µM (active). Consider `COCCOc1cc2cc(C(=O)NC3CCN(C(C)C)CC3)n(CC(=O)Nc3ccc(Cl)cn3)c2cn1`, for which, in [1], the molecule was classed as inactive. With `Cc1[nH]cnc1C[C@H]1CCc2c(C)c3ccccc3n2C1=O`, the molecule was called inactive in experiment [1] and in experiment [5]. Also, the AC50 in experiment [7] is 0.958 µM (active).

For the molecule `CC(C)=CCCC(C)=CC=O`, the molecule was called inactive in [1].

In the case of `CCCN(C1CCN(C(=O)C2CCNCC2)CC1)[C@@H]1CCc2ccc(OC)cc2C1`, the AC50 in experiment [5] was 8.67 µM (active). `CC(C)c1cccc(C(C)C)c1N1C(=O)c2ccc(O)cc2C1=O`: the call in [8] was inactive. The AC50 in [2] was 7.4 µM (active). For the molecule `O=C(O)c1cccc(N(Cc2cccnc2)c2ccc(OC(F)F)c(OC(F)F)c2)c1`, the result in [1] was inactive.

As for `On1ccccc1=S`, the AC50 in experiment [1] is 8.14 µM (active); in experiment [9] it was 4.73 µM (active); in experiment [5] it was 16.2 µM (active). On to `CCOC(=O)COc1ccc2c(c1)CC(NCC(O)c1cccc(Cl)c1)CC2` (configuration not stated), for which the AC50 in [1] was 21.7 µM (active). As to `Cc1ccc(N)cc1O`, the molecule was classed as inactive in experiment [7]. Turning to `CCn1nc(Cc2ccccc2)cc1C1CCN(C[C@H]2C[C@H](N(C)[C@@H](C(=O)O)C(C)C)C[C@@H]2c2cccc(F)c2)CC1`, the AC50 in experiment [1] is 20.8 µM (active).

Turning to `CCCCCCc1ccc(O)cc1O`, in experiment [2], the AC50 is 5.72 µM (active). Take `CNS(=O)(=O)c1cc(C(=O)N2CCC(CCN3C4CCC3CC(n3c(C)nc5ccccc53)C4)(c3cccc(F)c3)CC2)c(Cl)cc1F` (configuration not stated): the AC50 in experiment [1] was 1.71 µM (active); in experiment [7] it was 1.33 µM (active). In addition, in experiment [9], the molecule was classed as inactive. As for `COc1ccc(/C=C/S(=O)(=O)NC(=O)c2ccc(C)cc2Cl)cc1`, the AC50 in experiment [6] is 22.7 µM (active).

On to `CC/C(=C\C(=N/O)C(N)=O)C(C)[N+](=O)[O-]` (configuration not stated), for which, in [1], the result was inactive.

Consider `C=CCCCCCCCCC(=O)O`, for which the call in experiment [8] was inactive. With `O=C(O)c1cc(N=Nc2ccc(S(=O)(=O)Nc3ccccn3)cc2)ccc1O`, in experiment [2], the half-maximal activity concentration (AC50) was 9.98 µM (active). `CCOc1cccc(-n2cc(C(=O)N3CCN(c4cc(C(=O)O)c5ccccc5c4)CC3)nc2-c2ccc(C)cc2)c1`: the AC50 was 7.6 µM (active) in experiment [1], 9.02 µM (active) in experiment [4], 6.65 µM (active) in [2] and 0.00589 µM (active) in experiment [6]. Regarding `O=P(OC(CCl)CCl)(OC(CCl)CCl)OC(CCl)CCl`, the values for the half-maximal activity concentration (AC50) in experiment [1] and in [7] were 12.5 µM (active) and 8.52 µM (active), respectively. In addition, the molecule was classed as inactive in [2] and in [6]. Consider `Cn1c(=O)cc(Oc2ccc(F)cc2F)c2cnc(NCC(C)(C)O)nc21`, for which the call in experiment [1] was inactive. Further, the AC50 in experiment [6] is 11.3 µM (active). Turning to `CN(C)c1ccc(N=NS(=O)(=O)O)cc1`, the AC50 in experiment [1] is 0.656 µM (active). As to `COc1ccc(-n2nc(C(F)F)cc2-c2ccc(S(C)=O)cc2)cc1` (configuration not stated), the AC50 in experiment [7] is 11.5 µM (active). Turning to `Cc1ccc(C)c(O)c1`, in experiment [10], the concentration at half-maximal activity (AC50) was 9.84 µM (active).

Take `O=C(OC[C@H]1O[C@@H](OC(=O)c2cc(O)c(O)c(OC(=O)c3cc(O)c(O)c(O)c3)c2)[C@H](OC(=O)c2cc(O)c(O)c(OC(=O)c3cc(O)c(O)c(O)c3)c2)[C@@H](OC(=O)c2cc(O)c(O)c(OC(=O)c3cc(O)c(O)c(O)c3)c2)[C@@H]1OC(=O)c1cc(O)c(O)c(OC(=O)c2cc(O)c(O)c(O)c2)c1)c1cc(O)c(O)c(OC(=O)c2cc(O)c(O)c(O)c2)c1`: the result in experiment [2] was inactive. Further, the AC50 in experiment [6] is 12 µM (active). Consider `O=C(O)CC(O)C(=O)O` (configuration not stated), for which the outcome in experiment [4] and in experiment [9] was inactive.
